Drawing on PubChem BioAssay (NCATS), this text covers Potency for 39 compounds.

Structures are written as SMILES. A number with no mark means an inactive call. No rule for the calls is given here.
Potency is read from the fitted curve at half-maximal effect.

This assay relates to HIV-1 nucleocapsid protein NCp7 (binding to TG oligonucleotide). The experiment in a line: HIV Nucleocapsid (AID 346).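 Also: potency is for inhibitors that block NC binding and lower polarization.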 The conditions noted are these: HIV-1 NC / fluorescein-TGTGTGTG probe, fluorescence polarization. Summed up:
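Fluorescence polarization readout: labelled TG4xF oligo (10 nM) with 100 nM nucleocapsid protein, high-salt (250mM NaCl) Hepes pH 7.5 buffer containing zinc and fresh reducing agents. Compounds added by pin tool; incubation 1 hr, room temperature.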
Turning to `Cn1c(=O)c(-c2ccc(Cl)cc2)nc2cnc(OCc3ccccc3)nc21`, the Potency was more than 20 µM.

In the case of `N#Cc1cccc(-c2nc(NCc3cccs3)c3ccccc3n2)c1`, the Potency is more than 20 µM. On to `c1csc(CNc2ncnc3ccc(-c4ccoc4)cc23)c1`, for which the Potency is more than 20 µM.

With `CN(Cc1ccco1)c1nc(-c2ccccc2Cl)nc2ccccc12`, the Potency is more than 20 µM. For the compound `CCNc1ncc2nc(-c3cn(C)c4ccccc34)c(=O)n(Cc3cccs3)c2n1`, the Potency was more than 20 µM. For `Cc1noc(C)c1-c1ccc2ncnc(N3CCN(C)CC3)c2c1`, the Potency was more than 20 µM. For the compound `CCNc1ncc2ncc(=O)n(C[C@H]3CCCO3)c2n1`, the Potency is more than 20 µM. Regarding `CN(C)C(=O)c1ccc(-c2nc(NCc3ccccc3)c3ccccc3n2)cc1`, the Potency was more than 20 µM. As to `Cc1noc(C)c1C(=O)N1CCC2(CCCN(c3ncccn3)C2)CC1`, the Potency is more than 20 µM. Turning to `CN(C)Cc1ccccc1-c1cncnc1Nc1ccccc1`, the Potency is more than 20 µM.

`COc1ccc2[nH]cc(CCNc3ncnc4ccc(-c5ccccc5CN(C)C)cc34)c2c1`: the Potency was more than 20 µM.

Regarding `CC(=O)N1CCC2(CCCN(c3ccccn3)C2)CC1`, the Potency is more than 20 µM.

Consider `Cc1cnc(CNc2ccnc(-c3cccc(NS(C)(=O)=O)c3)n2)cn1`, for which the Potency was more than 20 µM. As for `COc1cccc(-c2cncnc2Nc2ccccc2)c1`, the Potency is more than 20 µM.

With `COc1ccc(C(=O)N2CCC3(CCCN(c4ccccn4)C3)CC2)cc1`, the Potency is more than 20 µM. On to `Cc1ccccc1-c1nc(N2CCN(C)CC2)c2ccccc2n1`, for which the Potency is more than 20 µM. `COCCNc1ncnc2ccc(-c3ccoc3)cc12`: the Potency was more than 20 µM. On to `COc1cccc(Cn2c(=O)c(-c3cc(F)cc(F)c3)nc3cnc(N4CCN(C)CC4)nc32)c1`, for which the Potency was more than 20 µM. Turning to `CC(=O)NCCNc1nc(-c2cccc(NS(C)(=O)=O)c2)nc2ccccc12`, the Potency is more than 20 µM. `CN1CCN(c2ncc3nc(-c4ccccc4)c(=O)n(Cc4ccc(F)cc4)c3n2)CC1`: the Potency is more than 20 µM. Regarding `CN(C)C(=O)c1ccc(-c2ccc3ncnc(NCc4ccccc4)c3c2)cc1`, the Potency was more than 20 µM. For the compound `O=c1cnc2cnc(Oc3ccccc3)nc2n1CCc1ccccc1`, the Potency is more than 20 µM. Regarding `COc1ccc(Oc2ncc3nc(-c4ccc(OC)cc4)c(=O)n(Cc4cccs4)c3n2)cc1`, the Potency is more than 20 µM.

With `O=c1c(-c2cccs2)nc2cncnc2n1Cc1ccccc1`, the Potency was more than 20 µM. For `COc1ccccc1CNc1ncnc2ccc(-c3ccccc3C#N)cc12`, the Potency was more than 20 µM. For `O=c1c(-c2cc(F)cc(F)c2)nc2cnc(N3CCNCC3)nc2n1Cc1cccs1` the value was more than 20 µM; for `COCCn1c(=O)c(-c2cccs2)nc2cncnc21`, more than 20 µM. As to `COc1ccc(Oc2ncc3nc(C)c(=O)n(-c4ccc(OC)cc4)c3n2)cc1`, the Potency is more than 20 µM. Consider `c1csc(CNc2ncncc2-c2ccc3c(c2)OCO3)c1`, for which the Potency is more than 20 µM. On to `CN(C)c1ncc2ncc(=O)n(Cc3cccs3)c2n1`, for which the Potency is more than 20 µM. The result for `CC(=O)NCCNc1nc(-c2cccc(C#N)c2)nc2ccccc12` reads more than 20 µM; that for `CN(C)c1ccc(-c2nc(Nc3ccncc3)c3ccccc3n2)cc1`, more than 20 µM. `CN1CCN(c2ncc3nc(CCc4ccccc4)c(=O)n(Cc4ccc(F)cc4)c3n2)CC1`: the Potency was more than 20 µM. The result for `CN(Cc1ccco1)c1ccnc(-c2ccoc2)n1` reads more than 20 µM. As for `COc1ccc(C(=O)N2CCC[C@@]3(CCN(Cc4ccccc4)C3)C2)cc1`, the Potency was more than 20 µM. Take `COc1cccc(Nc2ncc3nc(-c4cccs4)c(=O)n(C[C@H]4CCCO4)c3n2)c1`: the Potency is more than 4 µM. In the case of `COCCn1c(=O)c(CCc2ccccc2)nc2cnc(N3CCNCC3)nc21`, the Potency is more than 20 µM. The result for `O=S(=O)(c1ccccc1)N1CCC2(CC1)CN(Cc1ccccc1)C2` reads more than 20 µM; that for `O=C(c1ccncc1)N1CCC2(CC1)CCN(c1ccncc1)CC2`, more than 20 µM.
